# Compounds with a hit are over-represented: about 21% of the library has one in this group of screens.
# Cycloheximide cs: affects cycloheximide protein synthesis inhibition readout, counter-screen. cell reporter, cycloheximide protein synthesis inhibition counterscreen. max response, %. hit rate 12% among 300,000. AID 2314; in the data active = max response mostly above about 13%, no sharp cut-off; inactive = mostly below about 14%; note: read at 38.3 µM for the half of the compounds with a filed dose; 0% is about no effect
# Pf growth 48h: P. falciparum growth inhibition at 48 hours (one generation). Potency, µM (doses to about 28.7 µM), for inactives: at the highest dose activity change, negative = inhibition, most hits filed as inhibitors. AID 504832. P. falciparum luciferase growth in erythrocytes, 48 h. hit rate 5.9% among 310,000; note: potency is the fitted concentration of half-maximal effect; % is set by controls: 0 for no effect and ±100 for the full control effect
#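 In quantitative HTS format, infected erythrocytes bearing luciferase-reporter parasites were treated for a single generation at 37 C. Luminescence after adding detection reagent served as the growth measure.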
# Pf growth 96h: inhibits malaria parasite growth, 96 h | P. falciparum luciferase reporter growth, 96 h | Potency, µM (highest dose often 28.7 µM), for the others: top-dose activity change, negative = inhibition, actives largely listed as inhibitors | hit rate 6.9% among 320,000; note: potency is the fitted concentration of half-maximal effect; % is set by controls: 0 for no effect and ±100 for the full control effect
#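 P. falciparum expressing integrated firefly luciferase grown in erythrocytes (2% hematocrit, 0.05% parasitemia final) with compounds for 96 hours at 37 C, 5% CO2. Growth inhibition read as loss of luminescence after adding luciferase detection reagent.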
# Shiga toxin inh: Shiga toxin inhibition; Vero cells, Shiga toxin protein synthesis inhibition reporter; inhibition, % at 38.7 µM; hit rate 9.2% among 290,000; AID 2315; in the data active = inhibition mostly above about 28%, no sharp cut-off; inactive = mostly below about 43%; note: 0% is about no effect
# * = called active by the depositor; i = inactive; ? = inconclusive; · = no result given; [ ] = another dose, or the depositor's remark. Unless noted, calls come from the whole dose curve; as a rule, active = well fitted inhibition curve with a large enough effect; inconclusive = small, poorly fitted or top-dose-only effect, or another doubt; inactive = no such curve, though single readings can be large or run the other way.
SMILES,Cycloheximide cs,Pf growth 48h,Pf growth 96h,Shiga toxin inh
Cc1ccc(NC(=O)COC(=O)CCC2CCCC2)c(Br)c1,·,1%,-19%,·
C=CCN1/C(=C2/SC(=S)N(C)C2=O)Sc2ccccc21,2,51%,8%,16
CCn1nc(C)c(/C=N/NC(=O)c2nc3nc(C)cc(C)n3n2)c1C,0,9%,22%,15
CCc1nnc(NC(=O)c2ccc3ccccc3n2)s1,45*,-46%,-38%,70*
COCCn1c(SCCOc2ccccc2)nc2ccccc2c1=O,11,?,15%,3
O=C1CC(c2ccccc2)=NN1c1nc(-c2ccccc2)cs1,8,2%,19%,2
CC1=C(C(=O)O)N2C(=O)[C@@H](NC(=O)[C@@H](N)c3ccc(O)cc3)[C@@H]2SC1,·,6%[12.8 µM],3%[12.8 µM],·
O=C(Nc1cccc(F)c1)C1CCCN(S(=O)(=O)c2ccccc2)C1 (configuration not stated),-5,?,?,-6
COc1ccc(/C=C(\CC(=O)O)c2nc3ccccc3o2)cc1,39*,214%,135%,108*
Cc1ccc(OCC(=O)NS(=O)(=O)c2ccc(Cl)cc2)cc1,2,13%,-11%,-32
CC(=O)Nc1ccc(NC(=O)COC(=O)c2c(C)nn(-c3ccccc3)c2C)cc1,-1,-24%,?,2
Cc1cc(OCCN2CCOCC2)ccc1Cl,32*,91%,?,138*
CCc1cc(/C(Cc2ccc3ccccc3n2)=N\O)c(O)cc1O,-2,36%,1.7µM*,37
O=C(CSc1nc2ccccc2[nH]1)N1CCCCC1,47*,118%,5%,63*
Fc1ccccc1/C=N/Nc1ncnc2nc[nH]c12,49*,94%,18%,139*
CCOc1ccc(NC(=O)c2ccncc2)cc1,17*,46%,?,5
O=C(Cc1ccccc1)Nc1ccc(N2CCOCC2)cc1N1CCOCC1,-1,-13%,2%,-5
O=C(NC(NC(=S)N1CCOCC1)C(Cl)(Cl)Cl)c1ccc(Cl)cc1 (configuration not stated),-5,?,-5%,-3
O=C(O)CCn1cc(-c2ccc(F)cc2)nc1-c1ccncc1,·,-19%,68%,·
O=C(O)c1cccc(NCc2cccnc2)c1,0,·,40%,17
O=C(Nc1ccc(Cl)c([N+](=O)[O-])c1)c1ccco1,20*,9%,0%,33
CN(C)c1ccc(-c2cc[nH]c(=O)c2N)cc1,23,·,·,3
COc1cccc(C(C(=O)NC(C)(C)C)N(C(=O)CCC(=O)Nc2cc(C)on2)c2ccc3c(c2)OCCO3)c1OC (configuration not stated),-5,?,-2%,-3
O=C(/C=C/Nc1ccc(F)c(Cl)c1)c1ccccc1,44*,190%,330%,59*
O=C(NC1CCN(Cc2ccccc2)CC1)c1cccc(S(=O)(=O)Nc2ccc(Br)cc2)c1,·,12µM*,?,·
SMILES,Cycloheximide cs,Pf growth 48h,Pf growth 96h,Shiga toxin inh
CSCCC(NC(=O)CCNC(=O)c1ccccc1Cl)c1nc2ccccc2[nH]1 (configuration not stated),·,-13%,11%,·
O=C(COC(=O)C1=COCCO1)Nc1ccc2c(c1)OCO2,39*,8%,2%,154
CC(=O)N1CCN(S(=O)(=O)c2cccc(C(=O)Nc3ccc(C)cn3)c2)CC1,45*,17%,14%,77*
Cc1c(C(=O)N2CCN(Cc3ccccc3)CC2)oc2c1C(=O)CC(C)(C)C2,5,?,-26%,7
O=C(CN1C(=O)C(=O)N(C2CCCC2)C1=O)NCCc1ccc(Cl)cc1Cl,·,22%,14%,·
Cc1ccc2cc(C3C(C#N)=C(N)Oc4c3ccc3cccnc43)c(=O)[nH]c2c1 (configuration not stated),8,?,2.6µM*,-3
CCCCOC(=O)c1ccc(NC(=O)c2c(Cl)ccc(Cl)c2OC)cc1,-2,-1%,5.2µM*,2
COc1ccccc1OC(=O)CCc1nc2ccccc2s1,25,10µM*,-13%,36
Cc1ccc(SC(C)C(=O)NCCC2=CCCCC2)cc1 (configuration not stated),-1,0%,12µM*,2
COc1ccc(-c2cc(=O)n(CCC#N)[nH]2)cc1,-1,3%,7.4µM*,-7

# From PubChem
